HEK cytotox: cytotoxic compounds in HEK 293 cells | HEK 293 viability, ATP luminescence (CellTiter-Glo), 48-72 h | Potency, µM (series often up to 115 µM), for inactives: top-dose activity change, negative = cytotoxicity, actives largely listed as inhibitors | actives 6.6% (n = 94,000) | AID 1345083; also: nearly all actives have a fitted effect of over 60% in size
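HEK 293 seeded at 250 cells/well receive compound via pintool. After 48 or 72 hr at 37 degree Celsius, 5% CO2 and 95% humidity, CellTiter-Glo is dispensed and luminescence read following 10 min at room temperature.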
NPR1 antag: antagonists of human natriuretic peptide receptor Npr1 | AID 1347048 | Potency, µM (top dose mostly 46.3 µM), for inactives: at the highest dose activity change, negative = inhibition, most hits filed as inhibitors | HEK293 hNpr1 GloSensor cGMP, ANP-stimulated luminescence | P16066 | actives 1.6% (n = 76,000); calls by dose curve; also: nearly all actives have a fitted effect of over 60% in size
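Compound pre-incubated 30 min at room temperature on GloSensor-loaded HEK293 cells stably carrying hNpr1 and the pGS-40F cGMP biosensor. Stimulation uses hNppA at 0.1 nM final; luminescence is taken at baseline and 20 min post-agonist.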
Luciferase inh: blocks purified firefly luciferase enzyme activity; Potency, µM (series often up to 115 µM), hits mostly inhibitors; purified P. pyralis luciferase, luminescence, biochemical; actives 2.5% (n = 76,000); P08659; AID 1347043; also: nearly all actives have a fitted effect of over 65% in size
Target sequence (P08659 whole entry, looked up): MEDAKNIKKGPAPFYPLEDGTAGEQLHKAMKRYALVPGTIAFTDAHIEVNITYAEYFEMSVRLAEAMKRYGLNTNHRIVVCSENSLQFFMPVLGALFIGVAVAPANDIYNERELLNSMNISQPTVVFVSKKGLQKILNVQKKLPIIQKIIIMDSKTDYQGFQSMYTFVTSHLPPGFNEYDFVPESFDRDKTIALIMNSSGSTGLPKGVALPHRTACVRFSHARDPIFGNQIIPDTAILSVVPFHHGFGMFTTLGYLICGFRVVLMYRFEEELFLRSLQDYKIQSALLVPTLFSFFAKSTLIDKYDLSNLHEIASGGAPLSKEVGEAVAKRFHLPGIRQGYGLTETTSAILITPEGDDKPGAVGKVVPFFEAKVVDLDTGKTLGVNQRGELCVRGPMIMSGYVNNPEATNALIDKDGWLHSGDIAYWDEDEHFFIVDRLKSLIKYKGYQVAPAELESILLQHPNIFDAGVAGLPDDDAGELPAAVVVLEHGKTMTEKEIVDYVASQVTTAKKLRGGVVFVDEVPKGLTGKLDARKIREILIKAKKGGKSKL
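Luminescence read by CCD imaging after purified firefly luciferase (10nM final) was added to substrate buffer holding 10uM D-luciferin and 10uM ATP, pH 7.5, pre-dosed with compound.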
3T3 cytotox: cytotoxic compounds in NIH 3T3 cells. NIH 3T3 viability, CellTiter-Glo ATP luminescence, 48-72 h. Potency, µM (top dose mostly 96.7 µM), inactives show top-dose activity change, negative = cytotoxicity, most hits filed as inhibitors. actives 4.3% (n = 94,000); also: nearly all actives have a fitted effect of over 55% in size
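Viability of NIH 3T3 cells after 48 or 72 hr compound treatment at 37 °C was assessed by CellTiter-Glo, with luminescence imaged following a 10 min room-temperature step.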
* hit, by the source's call; i = inactive; ? = inconclusive; · = no result shown; ! = not active in a repeat; [ ] = dose if it differs, or a comment. This is a sample that favours compounds with a hit; in the whole collection about 11% have one here. Unless noted, calls follow the shape of the dose curve; as a rule, active = well fitted curve in the direction sought with a large enough effect; inconclusive = small, poorly fitted or top-dose-only effect, or another doubt; inactive = no such curve, though single readings can be large; an effect the other way counts as inactive or inconclusive. % is scaled to controls: 0 for no effect and ±100 for the full control effect; potency is read from the fitted curve at half-maximal effect.

SMILES	HEK cytotox	NPR1 antag	Luciferase inh	3T3 cytotox
O=C(NCCc1ccccc1F)c1nc2sccn2c1-c1ccc(C(F)(F)F)cc1	25µM*	·	·	28µM*
Fc1ccc(-c2ccc3ncc(Nc4ccnc(N5CCOCC5)c4)n3n2)cc1	32µM*	?	i	8.9µM*
Cc1cccc([C@H]2C[C@@H](O)[C@@H](O)[C@@H]2NCC(C)(C)O)c1	?	4%[70.6 µM]	i	-5%[230 µM]
CC(C)NC(=O)N[C@H]1CCN2C(=O)c3cc(-c4ccc(Cl)cc4)ccc3NC(=O)[C@H]12	-14%[172 µM]	1%[70.6 µM]	i	-25%[174 µM]
COc1ccccc1-c1cc2c(nc1-c1ccccc1)nc(C(=O)NC1CCN(C)CC1)n2C	35µM*	-18%	i	20µM*
O=C(C1CCCCC1)N1Cc2[nH]cnc2C[C@H]1c1nc(-c2ccc3ccccc3c2)no1	?	-22%[70.6 µM]	?	79µM*
Cc1cccc(S(=O)(=O)Nc2cccn3nc(C4CCC4)nc23)c1	?	-2%	i	45µM*
O=C(C1CCN(c2nccc(Nc3ccccc3Cl)n2)CC1)N1CCOCC1	?	·	·	-40%
Cn1c2c(c3cc(F)ccc31)CN(C(=O)Nc1cccc(Cl)c1)CC2	?	?	?	20µM*
CN1CCCCCC(O)c2cc(C(=O)NCCc3ccccn3)ccc21 (centres undefined)	?	-10%	45µM*	32µM*
COc1ccc(-c2ccc3ncc(Nc4ccc5c(c4)OCO5)n3n2)cn1	?	-13%[70.6 µM]	i	?
Cn1ccc2cc(NCc3nnc(C(=O)N4CCC[C@@H]4CN4CCCC4)n3-c3ccccc3)ccc21	-25%	3%	?	?
O=C(NCc1ccccc1)N1CC(Oc2ccc(-c3nc(-c4ccccc4)no3)cc2)C1	?	?	2.5µM*	-2%
CCN1c2cc(C(=O)Nc3ccc(C)c(F)c3)ccc2C(=O)N2CCCCCC21 (centres undefined)	?	0%	i	40µM*
COc1ccc(NC(=O)NC[C@H]2Cn3cc(-c4ccc(C)cc4)nc3CO2)cc1	?	-8%[70.6 µM]	i	?
COCc1nc(C2CCN(C(=O)CCc3c[nH]c4ccccc34)C2)no1 (centres undefined)	-8%	-1%	i	-9%
FC(F)(F)c1ccc(-c2noc([C@@H]3Cc4nc[nH]c4CN3CC3CCCCC3)n2)cc1	32µM*	-17%[70.6 µM]	i	28µM*
CCc1cc(=O)n(CC(=O)N2CCN(c3ccccc3F)CC2)c(N2CCOCC2)n1	40µM*	-24%	i	?
Cc1cnc(NC(=O)c2ccc3c(c2)OCCN(Cc2ncccn2)C3)s1	?	0%[70.6 µM]	40µM*	-30%[138 µM]
Cc1nc(CCC(=O)NCc2ccc3[nH]c(-c4ccccc4F)c(C)c3c2)n[nH]1	?	-1%	16µM*	?
CCCCOc1ccc(C(=O)N2CCC[C@H]2c2nc(-c3ccc(OC)c(OC)c3)no2)cc1	?	-21%	i	?
O=C(NC1CN(c2ccnc3ccnn23)C1)c1ccccc1Cl	-21%[172 µM]	·	·	-13%[138 µM]
CN(Cc1ccco1)C(=O)c1ccc(-c2ccc(N3CCCCCC3)nc2)cc1	40µM*	?	?	?
COC(=O)NC1CCN(Cc2cccc(-c3ccc(SC)cc3)c2)CC1	?	·	·	32µM*
COCC1CN(Cc2ccc(Cl)c(F)c2)CC12CCNCC2 (centres undefined)	?	-4%	i	?
Cc1nn(-c2ccccc2[N+](=O)[O-])c(C)c1[C@@H]1C=C[C@@H](NCc2ccc(C(C)C)cc2)C1	20µM*	?	i	?
C[S+](=O)([O-])c1ccc(-c2nnc3ccc(C(=O)NCc4ccc(F)cc4)cn23)cc1	-2%	·	·	-19%
CC(C)c1ccc(CC(=O)N2CCCc3ncc(C(=O)NCc4cccnc4)cc32)cc1	?	0%[70.6 µM]	i	-26%[138 µM]
O=C(CC1CCCN(c2cnn(CC3CC3)c(=O)c2)C1)Nc1ccccc1F (centres undefined)	-27%	-1%	i	?
C=CCc1ccccc1OCCN(C)Cc1cc2ccc(F)cc2[nH]c1=O	45µM*	?	i	35µM*

Screens from PubChem BioAssay.
